# Data taken from ChEMBL document CHEMBL3988442, “University of Dundee, Small-Polar-MMV Screening Library” (2021).
# Species: Homo sapiens
# Assay: To identify inhibition of the IFN signalling (Jak-Stat) pathway via expression of an eGFP reporter gene under the control of an IFN-stimulated response element (ISRE) containing MxA promoter.
# Format: functional
# Set-up: scale not given: direction of the effect not stated beside the values
# Conditions: 30 µM
row,Compound,Percent Effect [%]
1,Cc1nc[nH]c1CN1CCN(C(=O)c2cccs2)[C@H]2CS(=O)(=O)C[C@H]21,5.03
2,Cc1ccc(CCC(=O)N2CCCC(n3cncn3)C2)c(C)c1 (stereo not drawn),-1.21
3,Cc1cc(-c2nn(C)c(Cl)c2CN2CCOCC2CC(=O)O)no1 (stereo not drawn),22.2
4,CCc1nc(CN2CCCN(C(=O)c3cn[nH]c3CC)CC2)cs1,-6.8
5,CCC(=O)N1CCC(Cc2nccnc2Nc2ccccn2)CC1,18.1
6,Cn1cc(NC(=O)N2CCC(NS(C)(=O)=O)CC2)ccc1=O,18.1
7,CC(C)CC(=O)N1C[C@@H]2CCN(c3ncccn3)C[C@@H]2C1,17.9
8,CN(Cc1ccc2c(c1)OCCO2)C(=O)Cn1ccccc1=O,3.52
9,Cc1ccc(N2CCC3(CCCN(C(=O)c4cccnc4)C3)C2)nn1 (stereo not drawn),2.17
10,O=C(c1cc[nH]n1)N1CCCC(c2cccc(-n3ccnc3)n2)C1 (stereo not drawn),13.7
11,COC(=O)C1CCN(C(=O)c2ccc(N(C)S(C)(=O)=O)c(C)c2)CC1,-11.3
12,CC(=O)N(Cc1ncc(C)o1)C1CCN(CCCc2cnn(C)c2)C1 (stereo not drawn),2.97
13,O=C(c1ccc(F)cc1Cl)N1CCC(Nc2cccnn2)CC1,15.6
14,Cc1cc(CNc2cc(Cl)ccc2OCCS(C)(=O)=O)no1,-4.69
15,CN1[C@H](Cn2cccn2)C[C@@H]2CN(C(=O)Cc3cccs3)CC[C@@H]21,18.5
16,Cc1cccc(CN2C[C@@H]3COC[C@]3(CNC(=O)c3ccsc3)C2)n1,-5.86
17,COc1ccc(C2CC(=O)Nc3c2nc2n3CCCC2)cc1OC (stereo not drawn),30.7
18,CN(C)CCN1CCC2(CCN(C(=O)c3ccc(F)cc3)CC2)C1=O,12.2
